Test results: PubChem BioAssay (Tox21)
“And” between values parts separate entries of the source, which are not always exact repeats. Equal entries are not always repeated. More than one record can exist for a structure, and the calls need not agree. The source made the active and inactive calls. A call without a number means that no potency is given here. Unless noted, the call rests on the fitted dose curve.

Key:
[1] = qHTS assay to identify small molecule antagonists of the thyroid receptor (TR) signaling pathway (AID 743065; active means well fitted curve in the direction sought with a large enough effect in the repeat runs; inconclusive means weak or mixed curves; inactive means no such curve, though single readings can be large; an effect the other way counts as inactive or inconclusive; further: nearly all actives have a fitted effect of over 55% in size; further: potency means the concentration at half of the fitted maximal effect)
Procedure, shortened: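 GH3.TRE-Luc rat pituitary cells (two TREs driving luciferase) were dosed with compound, then stimulated with 1 nM T3 (final) for 23.5 h at 37 C. ONE-Glo luminescence was the read-out, with CellTiter-Fluor fluorescence as the cytotoxicity counter-screen.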

[2] = tested on: thyroid hormone receptor (rat, GH3 cells); assay: qHTS assay to identify small molecule agonists of the thyroid receptor (TR) signaling pathway (AID 743066)
[3] = molecular target: Estrogen receptor (Homo sapiens) (UniProt P03372); assay: qHTS assay to identify small molecule agonists of the estrogen receptor alpha (ER-alpha) signaling pathway (AID 743075); further: potency means the concentration at half of the fitted maximal effect
[4] = molecular target: Estrogen receptor (Homo sapiens) (UniProt P03372); assay: qHTS assay to identify small molecule agonists of the estrogen receptor alpha (ER-alpha) signaling pathway using the BG1 cell line (AID 743079; active means well fitted curve in the direction sought with a large enough effect in the repeat runs; inconclusive means weak or mixed curves; inactive means no such curve, though single readings can be large; an effect the other way counts as inactive or inconclusive; further: nearly all actives have a fitted effect of over 20% in size; further: potency means the concentration at half of the fitted maximal effect)
[5] = qHTS assay to identify small molecule antagonists of the estrogen receptor alpha (ER-alpha) signaling pathway using the BG1 cell line (AID 743080);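 further: BG1 cells stimulated with 17beta-estradiol alongside compound; nearly all actives have a fitted effect of over 25% in size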; further: potency means the concentration at half of the fitted maximal effect
Procedure, shortened: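 Endogenous full-length ER-alpha in BG1-Luc-4E2 cells drives a stably integrated 4×ERE luciferase gene; compounds were tested against 17beta-estradiol over 21.5 h, with luminescence and multiplexed viability fluorescence recorded.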

Aromatase (Homo sapiens) = Aromatase (Homo sapiens) (UniProt P11511); assay: qHTS assay to identify aromatase inhibitors (AID 743083; active means well fitted curve in the direction sought with a large enough effect in the repeat runs; inconclusive means weak or mixed curves; inactive means no such curve, though single readings can be large; an effect the other way counts as inactive or inconclusive; further: nearly all actives have a fitted effect of over 55% in size; further: potency means the concentration at half of the fitted maximal effect)
[6] = qHTS assay to identify small molecule antagonists of the estrogen receptor alpha (ER-alpha) signaling pathway - cell viability counter screen (AID 743074); further: nearly all actives have a fitted effect of over 45% in size; further: potency means the concentration at half of the fitted maximal effect
[7] = qHTS assay to identify small molecule antagonists of the estrogen receptor alpha (ER-alpha) signaling pathway using the BG1 cell line - cell viability counter screen (AID 743081; active means well fitted curve in the direction sought with a large enough effect in the repeat runs; inconclusive means weak or mixed curves; inactive means no such curve, though single readings can be large; an effect the other way counts as inactive or inconclusive;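 further: compound given together with 17beta-estradiol as the ER stimulus; nearly all actives have a fitted effect of over 45% in size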; further: potency means the concentration at half of the fitted maximal effect)
[8] = molecular target: Estrogen receptor (Homo sapiens) (UniProt P03372); assay: qHTS assay to identify small molecule antagonists of the estrogen receptor alpha (ER-alpha) signaling pathway (AID 743069; active means well fitted curve in the direction sought with a large enough effect in the signal ratio in the repeat runs, not every such curve was filed as active; inconclusive means weak or mixed curves, or effect the other way; inactive means no such curve, though single readings can be large or run the other way; the % refers to the signal ratio; further: potency means the concentration at half of the fitted maximal effect)
Procedure, shortened: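 In this cell-based reporter format, GripTite HEK293 cells harbouring ER-alpha-UAS-bla were grown overnight with 2% charcoal-stripped FBS, dosed with DMSO-dissolved compounds, then challenged with 17beta-estradiol. After 18 hr at 37C, beta-lactamase activity was detected by FRET fluorescence.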

Chain of Aromatase (Homo sapiens) (P11511 whole entry, looked up): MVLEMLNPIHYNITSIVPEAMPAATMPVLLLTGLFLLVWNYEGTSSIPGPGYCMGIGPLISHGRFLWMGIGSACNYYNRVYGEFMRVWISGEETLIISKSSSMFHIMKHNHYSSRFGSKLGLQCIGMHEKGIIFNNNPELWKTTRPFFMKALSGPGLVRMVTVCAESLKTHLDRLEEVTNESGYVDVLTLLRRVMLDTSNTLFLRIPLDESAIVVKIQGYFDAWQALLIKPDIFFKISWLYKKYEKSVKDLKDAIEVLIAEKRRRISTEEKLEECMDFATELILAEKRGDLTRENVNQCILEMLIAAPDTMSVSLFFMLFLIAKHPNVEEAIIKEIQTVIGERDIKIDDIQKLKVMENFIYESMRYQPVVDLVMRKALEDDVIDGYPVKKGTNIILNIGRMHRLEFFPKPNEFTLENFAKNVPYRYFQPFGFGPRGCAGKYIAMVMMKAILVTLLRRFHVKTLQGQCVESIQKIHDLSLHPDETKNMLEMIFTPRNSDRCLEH
Chain of Estrogen receptor (Homo sapiens) (P03372 whole entry, looked up): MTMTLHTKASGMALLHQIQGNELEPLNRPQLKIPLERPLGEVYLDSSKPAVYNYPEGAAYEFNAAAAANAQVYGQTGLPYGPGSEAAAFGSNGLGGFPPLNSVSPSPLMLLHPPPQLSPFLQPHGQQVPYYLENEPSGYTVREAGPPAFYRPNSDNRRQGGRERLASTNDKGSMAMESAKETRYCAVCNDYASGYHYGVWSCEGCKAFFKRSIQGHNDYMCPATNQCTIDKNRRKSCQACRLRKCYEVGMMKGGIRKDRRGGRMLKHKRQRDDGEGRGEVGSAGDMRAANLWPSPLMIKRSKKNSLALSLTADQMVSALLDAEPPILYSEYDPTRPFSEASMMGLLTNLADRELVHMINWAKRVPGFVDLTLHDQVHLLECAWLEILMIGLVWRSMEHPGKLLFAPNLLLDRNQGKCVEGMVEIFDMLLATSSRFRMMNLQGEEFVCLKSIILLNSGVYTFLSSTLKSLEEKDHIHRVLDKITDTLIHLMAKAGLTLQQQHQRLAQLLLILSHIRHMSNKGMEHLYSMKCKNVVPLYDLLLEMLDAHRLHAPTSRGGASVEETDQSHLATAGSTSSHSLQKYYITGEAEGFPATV

SMILES | Potency [1] | Potency [2] | Potency [3] | Potency [4] | Potency [5] | Potency (Aromatase (Homo sapiens)) | Potency [6] | Potency [7] | Potency [8]
c1cc2ccc3cccc4ccc(c1)c2c34 | inactive | inactive | inactive | inactive | inactive | inactive |  |  | 
OC(c1ccc(Cl)cc1)(c1ccc(Cl)cc1)c1cccnc1 | 54.5 µM (active) | inactive | inactive |  | inactive |  | inactive | inactive | 
IC(I)=C(I)I | 6.11 µM (active) | inactive | inactive |  | 9.69 µM (active) | 6.86 µM (active) | inactive | inactive | 
CCOP(=S)(OCC)SCn1nnc2ccccc2c1=O | 61.1 µM (active) | inactive | 19.5 µM [inconclusive] (active) |  |  | 34.4 µM (active) | 49 µM (active) |  | 
O=C(Nc1ccccc1)Nc1ccnc(Cl)c1 | 27.3 µM (active) | inactive | inactive |  |  | 54.5 µM (active) | inactive | inactive | 13.8 µM [inconclusive] (active)
CCOC(=O)CBr | inactive | inactive |  |  |  | inactive | inactive | inactive | 
CCOP(=O)(OCC)SCCSCC | inactive | inactive | inactive |  | inactive | inactive | inactive | inactive | inactive
OCCCBr | 61.1 µM (active) | inactive | inactive | inactive | inactive | inactive |  |  | inactive
C=CC(=O)OCC(C)O (centres undefined) | inactive | inactive |  | inactive | inactive |  |  | inactive | inactive
O=C(O)c1ccccc1C(=O)Nc1cccc2ccccc12 | inactive | inactive |  |  |  | inactive | inactive | inactive | 
C#CCOC(C(=O)OCCN(C)C)(c1ccccc1)c1ccccc1 | inactive | inactive |  |  |  | inactive | inactive | inactive | 
N#Cc1cc(I)c(O)c(I)c1 | 27.3 µM (active) | inactive |  |  |  |  |  | inactive | 
BrCCCCBr | inactive | inactive | inactive | inactive | inactive | inactive | inactive | inactive | inactive
Nc1ccc([N+](=O)[O-])cc1[N+](=O)[O-] |  | inactive | inactive | inactive | inactive | inactive | inactive |  | inactive
O=C(O)C1(c2ccc3c(c2)OC[C@H](Cc2ccc(-c4ccccc4)cc2)[C@H]3O)CCCC1 | 54.5 µM (active) |  |  |  |  | inactive | 54.9 µM (active) | inactive | 
COc1cc(CC(C)N)cc2c1OCO2 (centres undefined) |  | inactive | inactive | inactive | inactive | inactive |  |  | 
Cl/C=C\C[N+]12CN3CN(CN(C3)C1)C2 |  | inactive | inactive | inactive | inactive |  | inactive | inactive | inactive
CN1C[C@H](CNC(=O)OCc2ccccc2)C[C@@H]2c3cccc4c3c(cn4C)C[C@H]21 | 10.6 µM (active) |  | inactive |  | inactive |  | inactive |  | 
CN1[C@@H]2CC[C@H]1CC(OC(=O)c1cc(Cl)cc(Cl)c1)C2 (some centres undefined) |  |  | inactive | inactive | inactive | inactive | inactive | inactive | inactive
Nc1ccc(N=Nc2ccc(-c3ccc(N=Nc4c(S(=O)(=O)O)cc5cc(S(=O)(=O)O)c(N=Nc6ccccc6)c(O)c5c4N)cc3)cc2)c(N)c1 |  | inactive | inactive | inactive | inactive |  |  | inactive | 
CCCC(Cn1cncn1)c1ccc(Cl)cc1Cl (centres undefined) | 61.1 µM (active) | inactive |  |  |  | 12.2 µM (active) |  | inactive | 
CCCCN=C=O | inactive | inactive |  |  |  | inactive |  | inactive | 
C(=NC1CCCCC1)=NC1CCCCC1 |  | inactive | inactive | 13.8 µM (active) and inactive | 2.45 µM (active) and 2.43 µM (active) | inactive and 1.37 µM (active) | inactive |  | inactive and 3.89 µM [inconclusive] (active)
CC1CC(CC2CCC(N)C(C)C2)CCC1N (centres undefined) |  | inactive | inactive | inactive |  | inactive | inactive | 31.1 µM (active) | inactive

SMILES | Potency [1] | Potency [2] | Potency [3] | Potency [4] | Potency [5] | Potency (Aromatase (Homo sapiens)) | Potency [6] | Potency [7] | Potency [8]
S=C=NCc1ccccc1 |  |  |  |  |  | inactive | inactive | inactive | 
C=CC(=O)OCCCCO |  | inactive |  | inactive | inactive |  | inactive | inactive | 
COc1c(C(C)(C)C)cc([N+](=O)[O-])c(C)c1[N+](=O)[O-] |  | inactive | 48.6 µM [activator] (active) | inactive | inactive |  | inactive | inactive | inactive
CC(C)N(C(=O)COc1nnc(C(F)(F)F)s1)c1ccc(F)cc1 |  | inactive | inactive | inactive | inactive | inactive | inactive | inactive | inactive
CC(C)(OO)c1ccccc1 |  |  | inactive | inactive | inactive | inactive | inactive | inactive | inactive
CCOC(=O)[C@]1(c2ccccc2)Oc2ccccc2[C@@H]1N | 68.6 µM (active) |  |  |  |  | 27.3 µM (active) |  |  | 
CCCN(CC1CC1)c1c([N+](=O)[O-])cc(C(F)(F)F)cc1[N+](=O)[O-] |  | inactive | inactive | inactive | inactive | inactive | inactive | inactive | inactive
CCCCc1c(C)nc(NCC)nc1OS(=O)(=O)N(C)C |  | inactive | inactive |  |  | inactive | inactive |  | inactive
O=S1OC[C@@H]2[C@H](CO1)[C@]1(Cl)C(Cl)=C(Cl)[C@@]2(Cl)C1(Cl)Cl (some centres undefined) |  | inactive | inactive |  |  | 61.1 µM (active) | inactive | inactive | 
ClCCCCBr |  |  |  |  |  | inactive | inactive | inactive | 
CC(c1ccc(O)cc1)(c1ccc(O)cc1)c1ccc(O)cc1 | 61.1 µM (active) |  |  | 27.3 µM (active) |  |  |  | inactive | 21.9 µM [inconclusive] (active)
Cc1ccc(-c2c(Cl)nc(C#N)n2S(=O)(=O)N(C)C)cc1 | 13.7 µM (active) |  |  |  | 54.4 µM (active) |  |  | inactive | 
C=CC(=O)OC(C)(C)C |  |  |  |  |  | inactive | inactive | inactive | 
O=C(O)CC(Cl)C(=O)O (centres undefined) |  |  |  |  |  | inactive | inactive | inactive | 
Cc1cc(=O)[nH]o1 |  |  | inactive | inactive | inactive | inactive | inactive | inactive | inactive
ClP(Cl)(Cl)(Cl)Cl |  | inactive | inactive | inactive | inactive | inactive | inactive | inactive | inactive
CCCCCCCCCCOC(=O)c1ccccc1C(=O)OCCCCCCCCCC |  |  | inactive | inactive | inactive | inactive | inactive | inactive | 
CN1C(=O)C(O)N=C(c2ccccc2)c2cc(Cl)ccc21 (centres undefined) |  |  | inactive |  |  | inactive | inactive | inactive | inactive
CCCCC(CC)COP(=O)(Oc1ccccc1)Oc1ccccc1 (centres undefined) |  | inactive | inactive | inactive | inactive | inactive | inactive | inactive | inactive
O=S(=O)(O)C(F)(F)C(F)(F)C(F)(F)C(F)(F)F |  | inactive | inactive | inactive | inactive |  |  |  | inactive
CO[C@@H]1[C@H](OC(=O)NC(=O)CCl)CC[C@]2(CO2)[C@H]1[C@@]1(C)O[C@@H]1CC=C(C)C |  | inactive |  | inactive | inactive | inactive | inactive | inactive | 
O=C1C(=O)c2cccc3cccc1c23 |  | inactive | inactive | inactive | inactive | inactive |  |  | inactive
CC(C)(C)C(O)C(Oc1ccc(Cl)cc1)n1cncn1 (centres undefined) |  | inactive |  |  |  | 21.1 µM (active) |  |  | 
CCCCC(O)(Cn1cncn1)c1ccc(Cl)cc1Cl (centres undefined) | 61.1 µM (active) |  | inactive |  | 54.4 µM (active) | 48.5 µM (active) | inactive |  | 
